# Measurements from PubChem BioAssay (NCATS).
# Records with an inconclusive call do not appear. Unmarked numbers belong to inactive results. Active and inactive are the calls of the source. The call rests on the fitted dose curve; in most records, active means well fitted inhibition curve with a large enough effect; inconclusive means small, poorly fitted or top-dose-only effect; inactive means flat fitted curve, though single readings scatter.
# Test: P-glycoprotein substrates identified in KB-8-5-11 adenocarcinoma cell line, qHTS therapeutic library screen (AID 1346987); further: nearly all actives have a fitted effect of over 65% in size
# Conditions: KB-8-5-11 (P-gp overexpressing) viability, CellTiter-Glo, 72 h; series mostly up to 44.5 µM; activity change, negative = cytotoxicity: at the top concentration
# How it was run: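 P-gp-mediated resistance screen: KB-8-5-11 cells treated 72 h with compounds in dose-response. CellTiter-Glo viability.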
# On the % scale 0 is the no-effect control and ±100 the full control effect.
Structure (SMILES),"activity change, negative = cytotoxicity",outcome
C[C@]1(OC(=O)/C=C/c2ccccc2)C[C@@H](O)[C@]2(O)C=CO[C@@H](O[C@@H]3O[C@H](CO)[C@@H](O)[C@H](O)[C@H]3O)[C@@H]21,5.57% [at 17.3 µM],–
O=C(NC1Cc2ccccc2N(C[C@@H](O)CO)C1=O)c1cc2cc(Cl)sc2[nH]1 (some centres undefined),0.381%,–
CC(C)=CCc1c(O)cc2oc3cc(C)cc(O)c3c2c1C,-14.4%,–
CC1=CC(=O)CC(C)(C)C1CO[C@@H]1O[C@H](CO)[C@@H](O)[C@H](O)[C@H]1O (some centres undefined),4.77%,–
Oc1ccc(CC2NCCc3cc(O)c(O)cc32)cc1 (centres undefined),–,inactive
C=C1CC/C=C(/C(=O)O)CCC2C1CC2(C)C (centres undefined),–,inactive
CC1CC(=O)C2C(O)(C1)CC(O)C13OC1c1c(O)cccc1C(=O)C23O (centres undefined),–,inactive
C=C(C(=O)O)[C@H]1C[C@]2(C)C(=O)CC[C@]23O[C@H]1C[C@@H]3C,3.49%,–
CC1OC(O[C@H]2CC[C@@]3(C)C(CC[C@]4(C)C3CC=C3C5CC(C)(C)CC[C@]5(C(=O)OC5OC(CO)C(OC6OCC(OC7OCC(O)C(O)C7O)C(O)C6O)C(O)C5O)CC[C@]34C)C2(C)C)C(O)C(O)C1OC1OC(CO)C(O)C(OC2OC(CO)C(O)C(O)C2O)C1O (some centres undefined),–,inactive [at 9.29 µM]
CC(=O)c1ccc(O[C@@H]2O[C@H](CO[C@@H]3OC[C@@H](O)[C@H](O)[C@H]3O)[C@@H](O)[C@H](O)[C@H]2O)cc1,7.02% [at 17.3 µM],–
CC1CCC2(C)CCC3(C)C(=CCC4C5(C)CCC(O)C(C)(C(=O)O)C5CCC43C)C2C1C (centres undefined),7.94% [at 17.3 µM],–
CN(C)C(=O)C(O)C(Cc1ccccc1)NC(=O)c1cc2cc(Cl)ccc2[nH]1 (centres undefined),-5.12%,–
CC1(C)CC[C@]2(C(=O)O)CC[C@]3(C)C(=CCC4[C@@]5(C)C(=O)C[C@H](O)[C@@](C)(CO)C5CC[C@]43C)[C@@H]2C1 (some centres undefined),-0.0343% [at 17.3 µM],–
CC(=O)NCC1CN(c2ccc(-c3ccc(CNCc4cn[nH]n4)cc3)c(F)c2)C(=O)O1 (centres undefined),-5.92%,–
C=C(C)[C@@H]1CC[C@]2(C(=O)O)CC[C@]3(C)[C@H](CCC4[C@@]5(C)CCC(=O)C(C)(C)C5C(O)C[C@]43C)C12 (some centres undefined),-6.89% [at 17.3 µM],–
C[C@@H]1O[C@@H](O[C@H]2[C@@H]3C=CO[C@@H](O[C@@H]4O[C@H](CO)[C@@H](O)[C@H](O)[C@H]4O)[C@@H]3[C@@]3(CO)O[C@@H]23)[C@H](O)[C@H](OC(=O)/C=C/c2ccc(O)cc2)[C@H]1OC(=O)/C=C/c1ccc(O)cc1,–,inactive [at 17.3 µM]
CC/C=C\CC1C(CC(=O)O)CCC1OC1OC(CO)C(O)C(O)C1O (centres undefined),–,inactive
COc1ccc(/C=C/C(=O)O[C@@H]2[C@@H](O)[C@@H](O)[C@H](O[C@H]3[C@@H]4C=CO[C@@H](O[C@@H]5O[C@H](CO)[C@@H](O)[C@H](O)[C@H]5O)[C@@H]4[C@@]4(CO)O[C@@H]34)O[C@H]2C)cc1,–,inactive [at 17.3 µM]
NC(=O)[C@@H]1CC[C@H](c2ccc(OCc3ccccc3F)cc2)N1,-13.2%,–
CC1CCC2C(C(=O)O)=CC3(O)CC(C)(C)CC123 (centres undefined),0.573%,–

Structure (SMILES),"activity change, negative = cytotoxicity",outcome
C=C1C(=O)O[C@@H]2/C=C(\C)CC/C=C(\C(=O)O[C@@H]3O[C@H](CO)[C@@H](O)[C@H](O)[C@H]3O)CC[C@@H]12,-4.51% [at 17.3 µM],–
C=C[C@H]1[C@H](O[C@@H]2O[C@H](CO)[C@@H](O)[C@H](O)[C@H]2O)OC=C(C(=O)OC)[C@H]1CCO,8.76%,–
CCCN1CCC[C@@H](c2cccc(S(C)(=O)=O)c2)C1,-5.3%,–
C/C=C/C(=O)OC1/C=C/C(O)C(OC(C)=O)CCC(=O)OC1C (centres undefined),2.79%,–
CC(=O)O[C@@H]1C=C2[C@H](CC[C@@]3(C)[C@@]2(O)CC[C@H]2Cc4c([nH]c5ccccc45)[C@@]23C)O[C@@H]1C(C)(C)O,3.85% [at 17.3 µM],–
C[C@@H]1CC[C@]2(C(=O)O[C@@H]3O[C@H](CO[C@@H]4O[C@H](CO)[C@@H](O)[C@H](O)[C@H]4O)[C@@H](O)[C@H](O)[C@H]3O)CC[C@]3(C)C(=CCC4[C@@]5(C)CC[C@H](O)[C@](C)(C(=O)O)C5CC[C@]43C)[C@@H]2[C@]1(C)O (some centres undefined),–,inactive [at 9.29 µM]
O=C(O)c1ccnc2cc(-c3nc4ccccc4n3CCN3CCCCC3)sc12,5.43%,–
C=C1CCC2[C@](C)(CO)CCC[C@@]2(C)[C@@H]1CCC1=CCOC1=O (some centres undefined),1.35%,–
C[C@@H]1CCC2C(C)(C)[C@H](O)[C@H](O)C[C@]2(C)[C@@]12Cc1c(O)cc3c(c1O2)CN(CCCC(=O)O)C3=O (some centres undefined),1.51% [at 17.3 µM],–
CC1(C)CC=C(C#Cc2ccccc2)c2cc(/C=C/c3ccc(C(=O)O)cc3)ccc21,–,inactive
CCc1cc(CC[C@]2(C3CCCC3)CC(O)=C(Cc3nc4nc(C)cc(C)n4n3)C(=O)O2)cc(CC)n1,-5.48%,–
COc1cc(CO)ccc1O[C@@H]1O[C@H](CO)[C@@H](O)[C@H](O)[C@H]1O,6.61%,–
COc1ccc(C2(O)c3c(ccc4c3OC(C)(CCC=C(C)C)C=C4)NC(=O)C2OC)cc1 (centres undefined),6.56% [at 17.3 µM],–
CO[C@@H]1[C@]2(O)C(=O)N3/C=C\C(C)(C)c4[nH]c5ccccc5c4/C=C\3C(=O)N2[C@]23[C@H](CO)C(C)(C)N2c2ccccc2[C@]13O,–,inactive [at 17.3 µM]
C=C(C)[C@@]1(O)C[C@@]2(C)C(=CC1=O)CC[C@@H](O)[C@@H]2C,5.24%,–
COc1cc(/C=C/C(=O)O[C@@H]2O[C@H](CO)[C@@H](O)[C@H](O)[C@H]2O)ccc1O,-2.57%,–
CCC(C)C1NC(=O)C2C(C)CCN2C(=O)C(CC(O)CO)OC(=O)CCNC(=O)C(C)N(C)C(=O)C(C(C)C)N(C)C1=O (centres undefined),1.64% [at 17.3 µM],–
COc1ccc(C2COc3cc(O)ccc3C2)c(O)c1OC (centres undefined),5.83%,–
CC(=O)OCC1OC(O[C@H]2CC[C@]34C[C@]35CC(O)[C@]3(C)[C@@H]([C@H](C)CC/C=C(\C)C(=O)O)C(O)C[C@@]3(C)C5CC[C@H]4C2(C)C)C(O)C(O)C1OC1OCC(O)C(O)C1O (some centres undefined),–,inactive [at 9.29 µM]
